Compound activity (PubChem)
HSD17B inhib = qHTS Assay for Inhibitors of HSD17B4, hydroxysteroid (17-beta) dehydrogenase 4; recombinant HSD17B10, NADH fluorescence kinetic; Potency, µM (top dose mostly 57.1 µM), for the others: at the top dose activity change, negative = inhibition, hits mostly inhibitors; 7.6% of 75,000 active; 3-hydroxyacyl-CoA dehydrogenase type-2 (Homo sapiens), Q99714; AID 893, 2007;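 note: the protocol describes HADH2 (HSD17B10) and not the HSD17B4 of the title; nearly all actives have a fitted effect of over 70% in size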
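His-tagged E. coli-expressed HADH2 at 20 nM in 100 mM Tris-HCl pH 9.0 with 0.01 % Tween-20, preincubated 15 min with compound at room temperature. Reaction with 1 mM NAD+ and 90 uM beta-hydroxybutyryl coenzyme A; NADH fluorescence (360/450 nm) read kinetically over 4 min, last minus first point.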
ERK AVP inh = qHTS Assay for Inhibitors of the ERK Signaling Pathway using a Homogeneous Screening Assay | HEK293-V1b, vasopressin-stimulated pERK AlphaScreen | Potency, µM (top dose mostly 57.5 µM), for inactives: at the top dose activity, negative = inhibition, actives largely listed as inhibitors | 0.99% of 72,000 active | AID 995, 2007; note: nearly all actives have a fitted effect of over 55% in size
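V1b-HEK293 cells; cpd 30 min 37C; 25 nM vasopressin 5 min; lyse 10 min; AlphaScreen beads 5 hr RT. Normalized to DMSO basal and 25 nM vasopressin; AC50 by Hill fit.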
FLuc inh = qHTS Assay for Inhibitors of Firefly Luciferase; Luciferin 4-monooxygenase (Photinus pyralis), P08659; Potency, µM (titrated, usually from 57.1 µM), inactives show at the highest dose activity change, negative = inhibition, most hits filed as inhibitors; 2.2% of 72,000 active; purified firefly luciferase, luminescence, 8 min; note: nearly all actives have a fitted effect of over 40% in size
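Inhibition of light generation by firefly luciferase from ATP and luciferin was profiled with concentration-response curves per sample, ATP held at 10 uM within the enzyme's linear range. Plates were read by luminescence after an 8-minute ambient incubation.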
HADH2 inh = qHTS Assay for Inhibitors of HADH2 (Hydroxyacyl-Coenzyme A Dehydrogenase, Type II). 3-hydroxyacyl-CoA dehydrogenase type-2 (Homo sapiens), Q99714. recombinant HADH2, NADH fluorescence, beta-hydroxybutyryl-CoA. Potency, µM (top dose mostly 57.1 µM), inactives show top-dose activity change, negative = inhibition, most hits filed as inhibitors. 3.4% of 73,000 active; note: nearly all actives have a fitted effect of over 60% in size
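20 nM HADH2 + cpd, 15 min RT; add 1 mM NAD+/90 uM beta-hydroxybutyryl-CoA; kinetic fluorescence 360/450 nm, 4 min. Tris-HCl pH 9.0, 0.01% Tween-20.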
ALOX15 inhib = qHTS Assay for Inhibitors of 15-hLO (15-human lipoxygenase) | Polyunsaturated fatty acid lipoxygenase ALOX15 (Homo sapiens), P16050 | purified 15hLO-1, xylenol orange hydroperoxide absorbance | Potency, µM (titrated, usually from 57.1 µM), without a hit: at the highest dose activity change, negative = inhibition, most hits filed as inhibitors | 1.4% of 74,000 active; note: nearly all actives have a fitted effect of over 55% in size
Target sequence (P16050 whole entry, looked up): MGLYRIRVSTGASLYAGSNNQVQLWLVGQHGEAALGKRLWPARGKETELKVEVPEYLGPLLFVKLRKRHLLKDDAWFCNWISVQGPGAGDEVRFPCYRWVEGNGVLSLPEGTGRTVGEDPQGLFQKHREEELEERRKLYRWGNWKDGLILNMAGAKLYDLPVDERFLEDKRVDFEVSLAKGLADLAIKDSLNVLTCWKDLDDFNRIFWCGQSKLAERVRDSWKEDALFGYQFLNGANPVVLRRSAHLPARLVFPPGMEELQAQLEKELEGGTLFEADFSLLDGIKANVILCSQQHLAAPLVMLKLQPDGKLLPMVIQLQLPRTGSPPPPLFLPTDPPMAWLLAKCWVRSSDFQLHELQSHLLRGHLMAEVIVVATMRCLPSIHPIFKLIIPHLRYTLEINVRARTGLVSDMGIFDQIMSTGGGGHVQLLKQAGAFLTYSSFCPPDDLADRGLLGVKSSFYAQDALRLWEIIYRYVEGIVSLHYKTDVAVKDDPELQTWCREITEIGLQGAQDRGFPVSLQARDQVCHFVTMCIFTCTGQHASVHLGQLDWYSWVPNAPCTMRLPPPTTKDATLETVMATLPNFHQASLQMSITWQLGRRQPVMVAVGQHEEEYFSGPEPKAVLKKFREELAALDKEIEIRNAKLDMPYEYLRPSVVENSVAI
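Quantitative HTS in 25 mM Hepes pH 7.5 containing 0.01% Triton X-100: human 15hLO-1 at 40 nM, arachidonic acid at 50 uM, 6 min turnover. Product quantified via ferrous oxidation/xylenol orange, 573:405 nm absorbance ratio.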
PK Bst = Pyruvate Kinase | purified pyruvate kinase, luminescence ATP production; ribose 5-phosphate activator present at AC10 | Potency, µM | AID 361, 2006 | 1.2% of 51,000 active; in the data active = potency below about 11 µM; inconclusive = mostly about 12 µM to 25 µM;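 the screen sought inhibitors and activators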;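 note: scaled between full activation by ribose 5 phosphate and full inhibition by luteolin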
Starred values were filed as active, the others as inactive; i = inactive; ? = inconclusive; · = no result shown; [ ] = remark or other dose. In the library only some 11% were active in any assay of this set; here they are far more common. Unless noted, calls come from the whole dose curve; as a rule, active = well fitted curve in the direction sought with a large enough effect; inconclusive = small, poorly fitted or top-dose-only effect, or another doubt; inactive = no such curve, though single readings can be large; an effect the other way counts as inactive or inconclusive. Unless noted, % is set by controls: 0 for no effect and ±100 for the full control effect; potency is the fitted concentration of half-maximal effect.

SMILES	HSD17B inhib	ERK AVP inh	FLuc inh	HADH2 inh	ALOX15 inhib	PK Bst
OC[C@@H]1O[C@@H](n2cnc3c(NC4CCCCC4)ncnc32)[C@@H](O)[C@H]1O	-3%	-27%	-13%	6%	-6%	·
CC1(C)CC23C(=O)CCC(O)C2(C)CCC13 (configuration not stated)	-2%	-4%	·	·	-3%	·
Cc1cnc(CNc2ncnc3ccc(-c4ccccc4C)cc23)cn1	-1%	-29%	-1%[2.29 µM]	4%	2%	·
Cc1nc(NCCO)c2nc(-c3ccccc3)n(CCN(C)C)c2n1	32µM*	-28%	·	?	32µM*	·
COC(=O)CC1=COC(O)C2C(CO)=CC[C@@H]12 (some centres not stated)	1%[11.4 µM]	0%[11.5 µM]	·	-6%[11.4 µM]	11%[11.4 µM]	·
CCCOc1ccc(Br)cc1-c1cc(-c2ccc(Cl)cc2)[nH]c1-c1ccncc1	3.2µM*	9%	·	2%	?	·
c1ccc2c(c1)NC(c1ccncc1)n1c-2nc2ccccc21 (configuration not stated)	·	·	-29%[25.5 µM]	·	·	i
COc1cc2nc(CN3C(=O)c4ccccc4C3=O)oc(=O)c2cc1OC	124%	-25%	0%	4%	13%	·
Brc1ccc(-c2nnc(-c3ccccc3Br)o2)cc1	3%	-2%	4µM*	4%	-16%	·
COC(=O)[C@@H]1C[C@H]1[C@@H](NC(C)=O)c1ccccc1	0%	1%	·	?	·	·
COCCNc1ncnc2ccc(-c3ccccc3OC)cc12	25µM*	-18%	1%[2.29 µM]	?	13%	·
CC(=O)c1ccc2c3c(ccc(O)c13)CC2	-2%	32µM*	-2%	-21%[11.4 µM]	?	·
Cn1c2ccc(F)cc2c2ncn(CCN3CCOCC3)c(=O)c21	25µM*	-4%	0%	?	11%	·
O=C(CN1C(=O)C2C3C=CC(C3)C2C1=O)Nc1ccc2nccnc2c1 (configuration not stated)	32µM*	3%	1%	20µM*	-2%	·
c1ccc(SCCSc2ccccc2)cc1	3%	47%	·	-6%	-5%	·
CCNc1ncc2nc(-c3ccc(F)cc3)c(=O)n(CCOC)c2n1	1.6µM*	-20%	1%[11.4 µM]	-9%	9%	·
CC(C)c1ccccc1S(=O)(=O)c1cc(N)c2ncccc2c1[N+](=O)[O-]	16%	-14%	·	-25%	-24%	·
COc1ccc(C2C(C(=O)NC(C)C)c3ccccc3C(=O)N2C)cc1OC (configuration not stated)	25µM*	7%	4%	-14%	1%	>57
NC(=O)c1cc2ccc(O)cc2oc1=Nc1ccccc1	32µM*	7.9µM*	?	?	-27%	?
COc1ccc2c(=O)c(OC)c(-c3ccccc3)oc2c1	0.63µM*	-1%	·	·	2%	·
CCCCc1c(O)c2ccccc2[nH]c1=O	20µM*	10%	0%	?	2%	>57
COc1ccc(C(=O)N2CCC[C@@]3(CCN(CC(C)C)C3)C2)cc1	2%	10%	0%[11.4 µM]	7%	6%	·
COc1ccc(CCNC(=O)c2cc(-c3ccccc3O)n[nH]2)cc1OC	7%	?	0%	-2%	1%	>57
Cc1cc(=O)oc2c(N)c(O)ccc12	-9%	·	1%	?	-16%	·
O=C(COC(=O)C12CC3CC(CC(C3)C1)C2)N1CCN(S(=O)(=O)c2ccccc2)CC1	-9%	29%	1%	1%	-2%	>57
SMILES	HSD17B inhib	ERK AVP inh	FLuc inh	HADH2 inh	ALOX15 inhib	PK Bst
CO[C@H]1COC(=O)[C@H](C)NC(=O)C/C=C\[C@@H](C)[C@@H](NS(=O)(=O)c2ccc(C)cc2)COC(=O)[C@H](OCc2ccccc2)/C=C\[C@@H]1C	3%[11.4 µM]	26%[11.5 µM]	0%[11.4 µM]	3%[11.4 µM]	-2%[11.4 µM]	·
Cc1cccc2cc(CN(Cc3ccco3)C(=O)c3cccs3)c(=O)[nH]c12	20µM*	-18%	0%	?	-6%	>57
CCCCNC(=O)CC1N=C2c3ccccc3N=C(SCC(=O)Nc3ccccc3C)N2C1=O (configuration not stated)	25µM*	17%	2%	?	6%	>57
Cc1ccc(S(=O)(=O)OCC(=O)O)cc1	4%[11.4 µM]	-1%[11.5 µM]	1%[11.4 µM]	6%[11.4 µM]	0%[11.4 µM]	·
NCCC[C@@H](CC(=O)N[C@@H]1CCNC[C@H]1C(=O)N[C@H](CC(=O)N[C@@H](CCC(=O)O)CC(=O)O)Cc1c[nH]c2ccccc12)NC(=O)C[C@H](Cc1ccccc1)NC(=O)[C@@H]1CNCC[C@H]1N	·	·	·	4%	·	·
N#Cc1nc(-c2ccccc2F)oc1NC1CCCCC1	13µM*	-17%	-9%	32µM*	-25%	·
C#CCCCO/N=C1/C[C@@H](O)[C@@H](O)[C@@H]2[C@@H]3C(=O)N([C@@H](C)c4ccccc4)C(=O)[C@H]3CC[C@H]12	-1%[11.4 µM]	1%[11.5 µM]	1%[11.4 µM]	11%[11.4 µM]	6%[11.4 µM]	·
C/C(=N\O)c1cccc[n+]1Cc1ccccc1	11%[11.4 µM]	-17%[11.5 µM]	4%[11.4 µM]	4%[11.4 µM]	2%[11.4 µM]	·
CCCn1c(-c2ccc(F)cc2)nc2c(NCCCN(C)C)nc(C)nc21	25µM*	0%	·	?	-23%	·
CCSc1nncn1/N=C/c1ccc(OC)c(OC)c1	-17%	-29%	-19%	-29%	3%	·
CC(=O)N1CC=C2C(C#N)=C(N)C(C#N)(C#N)C(CCc3ccccc3)C2C1 (configuration not stated)	494%	-11%	1%	61%	-20%	>57
COc1cc(OC)c2c(c1)OC(c1ccccc1)CC2=O (configuration not stated)	32µM*	?	·	·	-4%[25.6 µM]	·
COc1ccc(-c2coc3cc(O)ccc3c2=O)c(O)c1O	16µM*	-4%	·	·	13µM*	·
CC(=O)OC(C)(C)N=Nc1ccc(Br)cc1	·	·	4%[11.4 µM]	-8%[11.4 µM]	·	·
CC(=O)NCCc1ccc(O)c(O)c1	7.9µM*	10%	-17%	0.5µM*	-17%	·
O=C(O)[C@H]1C[C@H](C(=O)O)N1	-13%	-3%	-7%	-13%	40%	·
O=C(O)c1ccccc1NCc1ccncc1	32µM*	-2%	2%	?	?	>57
Nc1ccc(N2CCCCCC2)cc1	?	-13%	-7%	?	3.2µM*	>57
N#Cc1nc(-c2ccco2)oc1N1CCN(Cc2ccccc2)CC1	?	-21%	3%	-22%	-1%	>57
CN1CCN(CC(=O)N2c3ccccc3Sc3cc4ccccc4cc32)CC1	4%[11.4 µM]	1%[11.5 µM]	4%[11.4 µM]	10%[11.4 µM]	-5%[11.4 µM]	·
O=C(Cc1c(O)c2ccccc2[nH]c1=O)OC1CCCCC1	25µM*	5%	-8%	?	-1%	·
